The list is not random: actives were taken first. Their share in the collection is about 19%.
HepG2 viability – HepG2 cytotoxicity, counter-screen for TGF-b inhibitors; HepG2 CAGA-GFP viability, ATP luminescence, 18 h; Potency, µM (series often up to 46.1 µM), for inactives: at the top dose activity change, negative = cytotoxicity, actives largely listed as cytotoxic; 0.76% of 410,000 active; AID 588856; note: potency is the fitted concentration of half-maximal effect
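CellTiter-Glo luminescence gave cytotoxicity after 18 hours at 37 degrees C. The cells were HepG2 CAGA-GFP in 1% FBS DMEM, stimulated with 500 pg/mL TGF-beta after compound addition. %Activity was normalised to no-cell wells (complete cell-killing) and DMSO (no toxicity), and curves were fitted and classified.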
IL1B secr inh – blocks inflammasome-driven IL-1 beta release; THP-1 LPS/ATP IL-1B secretion, AlphaLISA, 16 h; stronger effect = lower value; activity change, % at 57.5 µM; 4.7% of 360,000 active; AID 743279; in the data active = activity change below about -50%; inconclusive = mostly about -30% to -49%; note: % is set by controls: 0 for no effect and ±100 for the full control effect
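Secreted IL-1B measured by AlphaLISA bead assay after 16 h compound exposure of THP-1 cells; compounds (final up to 57.5 uM) added 1 h before LPS (250 ng/mL) and ATP (1.25 mM) stimulation; lower signal means less secretion.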
TDP1 inh – TDP1 (human) enzyme inhibition | recombinant TDP1, AlphaScreen DNA substrate cleavage | Potency, µM (top dose mostly 130 µM), for inactives: top-dose activity change, negative = inhibition, usual class: inhibitors | 0.28% of 350,000 active; note: potency is the fitted concentration of half-maximal effect; % is set by controls: 0 for no effect and ±100 for the full control effect; nearly all actives have a fitted effect of over 40% in size
Target sequence (Q9NUW8 whole entry, looked up): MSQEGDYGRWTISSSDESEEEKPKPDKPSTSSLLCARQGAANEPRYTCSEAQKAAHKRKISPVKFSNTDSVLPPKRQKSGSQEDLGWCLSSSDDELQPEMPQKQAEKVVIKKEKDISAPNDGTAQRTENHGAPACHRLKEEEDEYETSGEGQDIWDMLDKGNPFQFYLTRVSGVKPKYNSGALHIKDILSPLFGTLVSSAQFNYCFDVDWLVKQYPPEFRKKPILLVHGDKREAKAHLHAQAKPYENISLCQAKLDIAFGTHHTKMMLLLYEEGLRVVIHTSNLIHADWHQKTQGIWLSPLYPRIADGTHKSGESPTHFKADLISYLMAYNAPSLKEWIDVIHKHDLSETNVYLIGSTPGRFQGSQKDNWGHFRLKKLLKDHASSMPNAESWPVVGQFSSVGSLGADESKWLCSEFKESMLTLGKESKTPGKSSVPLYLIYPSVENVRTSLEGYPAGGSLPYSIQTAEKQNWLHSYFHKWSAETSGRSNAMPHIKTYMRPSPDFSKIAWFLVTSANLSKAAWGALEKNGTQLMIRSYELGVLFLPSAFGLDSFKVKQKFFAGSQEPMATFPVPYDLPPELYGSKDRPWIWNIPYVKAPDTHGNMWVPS
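Enzyme-compound mixtures sat 15 min at room temperature, followed by a 5 min reaction with 15 nM final substrate and 10 min with AlphaScreen beads. Recombinant human Tdp1 was used at 1 nM final.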
TGFb SMAD3 inh – TGF-b pathway inhibition; 1.2% of 410,000 active; HepG2 CAGA-GFP TGF-b/SMAD3 reporter, GFP fluorescence, 18 h; TGF-beta stimulated, 500 pg/mL final; Potency, µM (highest dose often 46.1 µM), without a hit: at the top dose activity, negative = inhibition, hits mostly inhibitors; note: potency is the fitted concentration of half-maximal effect; % is set by controls: 0 for no effect and ±100 for the full control effect; nearly all actives have a fitted effect of over 65% in size
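HEPG2 CAGA-GFP reporter cells (1000/well, DMEM with 1% FBS) received compounds, then recombinant TGF-beta at 500 pg/mL final for 18 hours at 37 degrees C. Per-cell GFP summed per well was normalised to unstimulated and stimulated DMSO controls before curve fitting.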
DT40 TDP1 CPT – DT40-hTDP1 cell growth loss with CPT. Potency, µM (doses to about 46.2 µM), for inactives: top-dose activity change, negative = growth inhibition, actives largely listed as inhibitors. 12% of 420,000 active. AID 686979. chicken DT40 Tdp1-/-;hTDP1 cells + 20 nM CPT, ATP luminescence, 48 h; note: potency is the fitted concentration of half-maximal effect; % is set by controls: 0 for no effect and ±100 for the full control effect; nearly all actives have a fitted effect of over 55% in size
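Cell growth measured by CellTiter-Glo luminescence after a minimum 48 h, 37 C compound exposure with 20 nM CPT in Tdp1-knockout DT40 cells stably expressing hTDP1, seeded 400/well; qHTS titration format.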
TDP1 cell noCPT – qHTS for Inhibitors of human tyrosyl-DNA phosphodiesterase 1 (TDP1): qHTS in cells in absence of CPT | Potency, µM (titrated, usually from 46.2 µM), for inactives: at the highest dose activity change, negative = growth inhibition, usual class: inhibitors | AID 686978, 2013 | 15% of 420,000 active | DT40 Tdp1-/- hTDP1 cells, no CPT, ATP luminescence, 48 h; note: potency is the fitted concentration of half-maximal effect; % is set by controls: 0 for no effect and ±100 for the full control effect; nearly all actives have a fitted effect of over 55% in size
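Readout: luminescence from CellTiter-Glo after 30 min in the dark at RT. Cells: DT40 Tdp1-/- with stable hTDP1, 400/well. Exposure: compounds alone, ≥48 hr, 37 °C.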
* hit, by the source's call; [ ] = dose if it differs, or a comment. Unless noted, calls come from the whole dose curve; as a rule, active = well fitted curve in the direction sought with a large enough effect; inconclusive = small, poorly fitted or top-dose-only effect, or another doubt; inactive = no such curve, though single readings can be large; an effect the other way counts as inactive or inconclusive.

What do the screens show for `CCOC(=O)Cn1c(C2CC(=O)N(c3ccc(C)cc3)C2)nc2ccccc21` (centres undefined)?
HepG2 viability: 3%; TDP1 inh: 6%; TGFb SMAD3 inh: -6%; DT40 TDP1 CPT: -4%; TDP1 cell noCPT: -25%

What do the screens show for `Cc1nc2ccc(S(=O)(=O)NC(CC(C)C)C(=O)NCc3ccc(Cl)cc3)cc2s1` (centres undefined)?
HepG2 viability: -4%; TDP1 inh: 3%; TGFb SMAD3 inh: inconclusive; DT40 TDP1 CPT: inconclusive; TDP1 cell noCPT: -62%

What do the screens show for `CCCC(=O)Nc1ccc2nc(SCC(=O)Nc3ccc(N4CCOCC4)c(Cl)c3)sc2c1`?
HepG2 viability: -18%; IL1B secr inh: -50*; TDP1 inh: 4%; TGFb SMAD3 inh: -1%; DT40 TDP1 CPT: -82%; TDP1 cell noCPT: 16µM*

Results for O=C(Nc1ccc(F)cc1)Nc1nnc(COc2ccccc2F)s1 ?
HepG2 viability: -31%; IL1B secr inh: -166*; TDP1 inh: -8%; TGFb SMAD3 inh: inconclusive; DT40 TDP1 CPT: 15µM*; TDP1 cell noCPT: 16µM*

How did Cc1ccc(-c2ccc(/C=N/n3cnnc3)o2)cc1Cl do in these assays?
HepG2 viability: -16%; IL1B secr inh: -28; TDP1 inh: 9%; TGFb SMAD3 inh: -1%; DT40 TDP1 CPT: 10%; TDP1 cell noCPT: -24%

Results for COc1ccc(N2CCN(c3nc4ccccc4n4c(C)nnc34)CC2)cc1 ?
HepG2 viability: 1%; TDP1 inh: 4%; TGFb SMAD3 inh: 46%; DT40 TDP1 CPT: -6%; TDP1 cell noCPT: -9%

How did O=C(O)CC(c1ccccc1)N1C(=O)c2ccccc2C1=O (centres undefined) do in these assays?
HepG2 viability: -25%; IL1B secr inh: -10; TGFb SMAD3 inh: 27%; DT40 TDP1 CPT: 1%; TDP1 cell noCPT: -23%

What do the screens show for `COc1ccccc1NS(=O)(=O)c1cc(C(=O)NC2CC(C)(C)NC(C)(C)C2)ccc1Cl`?
HepG2 viability: -11%; IL1B secr inh: inconclusive; TGFb SMAD3 inh: -2%; DT40 TDP1 CPT: -15%; TDP1 cell noCPT: 3%

Results for COc1ccccc1-c1csc(C(C)(O)c2cccc(F)c2)n1 (centres undefined) ?
HepG2 viability: -51%; IL1B secr inh: 27; TGFb SMAD3 inh: inconclusive; DT40 TDP1 CPT: 13µM*; TDP1 cell noCPT: 16µM*

Results for CN1CCCN(C(=O)c2cc(-c3cccc4ccccc34)nc3ccccc23)CC1 ?
HepG2 viability: -19%; IL1B secr inh: -63*; TGFb SMAD3 inh: -25%; DT40 TDP1 CPT: 16µM*; TDP1 cell noCPT: 21µM*

What do the screens show for `OC(c1ccc(F)c(F)c1)c1ncc(-c2cccc(C(F)(F)F)c2)[nH]1` (centres undefined)?
HepG2 viability: -44%; IL1B secr inh: -12; TGFb SMAD3 inh: inconclusive; DT40 TDP1 CPT: inconclusive; TDP1 cell noCPT: 16µM*

How did Cc1nc2ccc(Br)cc2c2c1CC(CBr)O2 (centres undefined) do in these assays?
HepG2 viability: 0%; IL1B secr inh: -74*; TDP1 inh: 2%; TGFb SMAD3 inh: 3%; DT40 TDP1 CPT: 17%; TDP1 cell noCPT: -21%

How did Cc1ccccc1C(=O)N1CCC(C(=O)N(C)CC(=O)Nc2cccc(F)c2)CC1 do in these assays?
HepG2 viability: 0%; IL1B secr inh: 0; TDP1 inh: 3%; TGFb SMAD3 inh: -1%; DT40 TDP1 CPT: 2%; TDP1 cell noCPT: 22%

How did O=C(CN1C(=O)CCC1=O)Nc1ccc(Cc2ccc(NC(=O)CN3C(=O)CCC3=O)cc2)cc1 do in these assays?
HepG2 viability: -46%; IL1B secr inh: -69*; TDP1 inh: 9%; TGFb SMAD3 inh: -6%; DT40 TDP1 CPT: 16%; TDP1 cell noCPT: 8%

What do the screens show for `CCN(CC)/[N+]([O-])=N/OCOC(=O)C(C)c1ccc(CC(C)C)cc1` (centres undefined)?
HepG2 viability: -9%; TGFb SMAD3 inh: -12%

How did Cc1cccc(CCNC(=O)c2cnc3c(C)cccn3c2=O)c1 do in these assays?
HepG2 viability: -29%; TDP1 inh: -2%; TGFb SMAD3 inh: -13%; DT40 TDP1 CPT: -26%; TDP1 cell noCPT: inconclusive

How did CC(=O)NCCC(=O)Nc1cc(S(=O)(=O)N2CCCCC2)ccc1N1CCN(C)CC1 do in these assays?
HepG2 viability: 0%; IL1B secr inh: -4; TDP1 inh: -12%; TGFb SMAD3 inh: 21%; DT40 TDP1 CPT: -11%; TDP1 cell noCPT: -8%

Results for CS(=O)(=O)c1ccc(C(=O)Nc2cccc(-c3nc4ccccc4[nH]3)c2)cc1 ?
HepG2 viability: -22%; IL1B secr inh: -19; TDP1 inh: 3%; TGFb SMAD3 inh: 9%; DT40 TDP1 CPT: inconclusive; TDP1 cell noCPT: 26µM*

How did COc1ccc(-n2nc3ccc(NC(=O)c4c(OC)cccc4OC)cc3n2)cc1 do in these assays?
HepG2 viability: -3%; TDP1 inh: -2%; TGFb SMAD3 inh: -1%; DT40 TDP1 CPT: 16µM*; TDP1 cell noCPT: 15µM*

What do the screens show for `O=C(COC(=O)CNC(=O)c1ccc([N+](=O)[O-])o1)Nc1ncc(Cl)cc1Cl`?
HepG2 viability: -54%; IL1B secr inh: -92*; TDP1 inh: -19%; TGFb SMAD3 inh: inconclusive; DT40 TDP1 CPT: inconclusive; TDP1 cell noCPT: -7%

How did c1ccc2c(c1)nnn2Cc1nnc2sc(-c3ccc4c(c3)OCCO4)nn12 do in these assays?
HepG2 viability: -2%; IL1B secr inh: 6; TDP1 inh: 3%; TGFb SMAD3 inh: 0%; DT40 TDP1 CPT: inconclusive; TDP1 cell noCPT: 16µM*

How did COc1ccc2c(c1)OC[C@H]1[C@H]2N2C(=O)c3ccc(C)cc3NC(=O)[C@@]2(C)[C@H]1c1ccccc1 do in these assays?
HepG2 viability: -24%; IL1B secr inh: inconclusive; TDP1 inh: 2%; TGFb SMAD3 inh: inconclusive; DT40 TDP1 CPT: 23µM*; TDP1 cell noCPT: inconclusive
